This is an account of results in article PMC5869772, “Quantitative profiling of BATF family proteins/JUNB/IRF hetero-trimers using Spec-seq”.

The first test concerns the target T1, BATF;JUNB (human;human, UniProt Q16520;P17275 1-125;148-347, |).
T1 sequence 1: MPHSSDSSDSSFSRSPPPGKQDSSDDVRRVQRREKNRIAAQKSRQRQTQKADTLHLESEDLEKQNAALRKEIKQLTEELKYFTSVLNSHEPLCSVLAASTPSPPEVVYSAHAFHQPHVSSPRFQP
T1 sequence 2: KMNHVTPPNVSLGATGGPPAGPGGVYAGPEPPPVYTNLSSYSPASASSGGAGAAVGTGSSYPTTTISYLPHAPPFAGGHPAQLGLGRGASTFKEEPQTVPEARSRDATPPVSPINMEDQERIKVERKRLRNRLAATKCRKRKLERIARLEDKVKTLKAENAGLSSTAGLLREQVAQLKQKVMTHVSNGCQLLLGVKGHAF
As to the kind of experiment: Spec-seq (EMSA and sequencing of bound and unbound bands); 100 nM BATFx-JUNB, 1 uM dsDNA library, 50 mM K acetate, 20 mM Tris-acetate, 10 mM Mg acetate, 100 ug/ml BSA, pH 7.9, 10% glycerol, 30 min on ice; native 9% PAGE at 4 C; low values mean tight binding. The conditions noted are these: protein: recombinant;recombinant; tags: N-terminal mCherry-TEV, cleaved off;C-terminal 6His; copies: 1;1; dsDNA, one strand shown. The method, boiled down: (§1)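 The protein, at 100 nM, was incubated with 1 μM double-stranded degenerate DNA library for 30 min on ice in NEB Cutsmart buffer with 10% glycerol, then resolved by native 9% PAGE at 4 °C. Excised bound and unbound bands were PCR-barcoded and Illumina-sequenced, and each sequence's relative binding energy in kT is −ln of its bound/unbound read-count ratio.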
“GATAGTCTCATTTTCACCCCGTGAAATTACGTCATTGTTCCATTACAGTATCTGT”: the binding signal is -0.943 kT.
On the same count and under the same terms, as for “GATAGTCTCATTTTCACCCCGTGAAATAACGTCATTGTTCCATTACAGTATCTGT”, the figure is -0.467 kT; as for “GATAGTCTCATTTTCACCCCGTGAAATGACTCTCTTGTTCCATTACAGTATCTGT”, 0.11 kT; as for “GATAGTCTCATTTTCACCCCGTGAAATGACTCGATTGTTCCATTACAGTATCTGT”, -0.328 kT.
Take “GATAGTCTCATTTTCACCCCGTGAAATGTCGTCATTGTTCCATTACAGTATCTGT”: the binding signal was -0.357 kT.
On the same count and under the same terms, as for “GATAGTCTCATTTTCACCCCGTGAAAATGGGTCATTGTTCCATTACAGTATCTGT”, the figure is -0.00523 kT.
In the case of “GATAGTCTCATTTTCACCCCGTGAAATGAGTCGCTTGTTCCATTACAGTATCTGT”, the binding signal amounted to 0.025 kT.
For the sequence “GATAGTCTCATTTTCACCCCGTGAAATGAGTCGATTGTTCCATTACAGTATCTGT”, the binding signal is -0.215 kT.
Take “GATAGTCTCATTTTCACCCCGTGAAATGACTTATTTGTTCCATTACAGTATCTGT”: the binding signal is -0.08 kT.
Take “GATAGTCTCATTTTCACCCCGTGAAATGAGACAATTGTTCCATTACAGTATCTGT”: the binding signal is 0.693 kT.
As to “GATAGTCTCATTTTCACCCCGTGAAATGACGTCGTTGTTCCATTACAGTATCTGT”, the binding signal is -0.291 kT.
“GATAGTCTCATTTTCACCCCGTGAAATGACGTCTTTGTTCCATTACAGTATCTGT”: the binding signal is -0.0562 kT.
Consider “GATAGTCTCATTTTCACCCCGTGAAATTGTGTCATTGTTCCATTACAGTATCTGT”, for which the binding signal was -0.292 kT.
Consider “GATAGTCTCATTTTCACCCCGTGAAACGAGTCATTTGTTCCATTACAGTATCTGT”, for which the binding signal was -0.477 kT.
Regarding “GATAGTCTCATTTTCACCCCGTGAAATGAGGCACTTGTTCCATTACAGTATCTGT”, the binding signal turned out to be 0.813 kT.
“GATAGTCTCATTTTCACCCCGTGAAATGAGTCACTTGTTCCATTACAGTATCTGT”: the binding signal is -0.822 kT.
With “GATAGTCTCATTTTCACCCCGTGAAACCGAGTCATTGTTCCATTACAGTATCTGT”, the binding signal was -0.617 kT.
Take “GATAGTCTCATTTTCACCCCGTGAAATGAGTGAGTTGTTCCATTACAGTATCTGT”: the binding signal was -0.103 kT.
In the case of “GATAGTCTCATTTTCACCCCGTGAAATGACGCAATTGTTCCATTACAGTATCTGT”, the binding signal was -0.574 kT.
“GATAGTCTCATTTTCACCCCGTGAAATGAGTCAATTGTTCCATTACAGTATCTGT”: the binding signal was -0.554 kT.
On to “GATAGTCTCATTTTCACCCCGTGAAATGAGTCGTTTGTTCCATTACAGTATCTGT”, for which the binding signal is -0.00852 kT.
As to “GATAGTCTCATTTTCACCCCGTGAAATGAGCCAGTTGTTCCATTACAGTATCTGT”, the binding signal turned out to be 0.487 kT.
For the sequence “GATAGTCTCATTTTCACCCCGTGAAATAGAGTCATTGTTCCATTACAGTATCTGT”, the binding signal was -0.357 kT.
As for “GATAGTCTCATTTTCACCCCGTGAAATGACTTAATTGTTCCATTACAGTATCTGT”, the binding signal is -0.138 kT.
“GATAGTCTCATTTTCACCCCGTGAAATGAGCCATTTGTTCCATTACAGTATCTGT”: the binding signal was 0.392 kT.
Take “GATAGTCTCATTTTCACCCCGTGAAAAGGAGTCATTGTTCCATTACAGTATCTGT”: the binding signal was -0.134 kT.
“GATAGTCTCATTTTCACCCCGTGAAATGCGTCATTTGTTCCATTACAGTATCTGT”: the binding signal was -0.941 kT.
Same read-out and setting: as for “GATAGTCTCATTTTCACCCCGTGAAATGAGTCCGTTGTTCCATTACAGTATCTGT”, the figure is 0.231 kT.
For the sequence “GATAGTCTCATTTTCACCCCGTGAAATGACTAAATTGTTCCATTACAGTATCTGT”, the binding signal was -0.125 kT.
Turning to “GATAGTCTCATTTTCACCCCGTGAAATGACTCTATTGTTCCATTACAGTATCTGT”, the binding signal is -0.0428 kT.
Take “GATAGTCTCATTTTCACCCCGTGAAATGACTTAGTTGTTCCATTACAGTATCTGT”: the binding signal was 0.0125 kT.
Take “GATAGTCTCATTTTCACCCCGTGAAAATTAGTCATTGTTCCATTACAGTATCTGT”: the binding signal was -1.07 kT.
As for “GATAGTCTCATTTTCACCCCGTGAAATGACTCGTTTGTTCCATTACAGTATCTGT”, the binding signal is -0.0971 kT.

A further test deals with T2, BATF2 (bZIP);JUNB (human;human, UniProt Q8N1L9;P17275 1-142;148-347, |).
T2 sequence 1: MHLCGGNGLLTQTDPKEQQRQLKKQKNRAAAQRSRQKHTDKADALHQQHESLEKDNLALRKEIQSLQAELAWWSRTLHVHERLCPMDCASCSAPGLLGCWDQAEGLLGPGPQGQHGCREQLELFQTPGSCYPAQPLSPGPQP
T2 sequence 2: T1 sequence 2
Described as above. The following applies: protein: recombinant;recombinant; tags: N-terminal mCherry-TEV, cleaved off;C-terminal 6His; copies: 1;1; dsDNA, one strand shown. Summed up:
as §1
On to “GATAGTCTCATTTTCACCCCGTGAAATTACGTCATTGTTCCATTACAGTATCTGT”, for which the binding signal was -1.14 kT.
Take “GATAGTCTCATTTTCACCCCGTGAAATAACGTCATTGTTCCATTACAGTATCTGT”: the binding signal is -0.287 kT.
“GATAGTCTCATTTTCACCCCGTGAAATGACTCTCTTGTTCCATTACAGTATCTGT”: the binding signal stood at 0.738 kT.
Same read-out and setting: as for “GATAGTCTCATTTTCACCCCGTGAAATGACTCGATTGTTCCATTACAGTATCTGT”, the figure is 0.519 kT.
As to “GATAGTCTCATTTTCACCCCGTGAAATGTCGTCATTGTTCCATTACAGTATCTGT”, the binding signal was -0.113 kT.
Consider “GATAGTCTCATTTTCACCCCGTGAAAATGGGTCATTGTTCCATTACAGTATCTGT”, for which the binding signal amounted to 0.62 kT.
With “GATAGTCTCATTTTCACCCCGTGAAATGAGTCGCTTGTTCCATTACAGTATCTGT”, the binding signal turned out to be 1.18 kT.
In the case of “GATAGTCTCATTTTCACCCCGTGAAATGAGTCGATTGTTCCATTACAGTATCTGT”, the binding signal came out at 1.01 kT.
As to “GATAGTCTCATTTTCACCCCGTGAAATGACTTATTTGTTCCATTACAGTATCTGT”, the binding signal came to 0.489 kT.
As for “GATAGTCTCATTTTCACCCCGTGAAATGAGACAATTGTTCCATTACAGTATCTGT”, the binding signal amounted to 1.52 kT.
Regarding “GATAGTCTCATTTTCACCCCGTGAAATGACGTCGTTGTTCCATTACAGTATCTGT”, the binding signal was 0.27 kT.
For “GATAGTCTCATTTTCACCCCGTGAAATGACGTCTTTGTTCCATTACAGTATCTGT”, the binding signal was 0.447 kT.
Regarding “GATAGTCTCATTTTCACCCCGTGAAATTGTGTCATTGTTCCATTACAGTATCTGT”, the binding signal is -0.0836 kT.
On the same count and under the same terms, as for “GATAGTCTCATTTTCACCCCGTGAAACGAGTCATTTGTTCCATTACAGTATCTGT”, the figure is 0.283 kT; as for “GATAGTCTCATTTTCACCCCGTGAAATGAGGCACTTGTTCCATTACAGTATCTGT”, 1.32 kT; as for “GATAGTCTCATTTTCACCCCGTGAAATGAGTCACTTGTTCCATTACAGTATCTGT”, -0.342 kT.
On to “GATAGTCTCATTTTCACCCCGTGAAACCGAGTCATTGTTCCATTACAGTATCTGT”, for which the binding signal worked out at 0.173 kT.
Consider “GATAGTCTCATTTTCACCCCGTGAAATGAGTGAGTTGTTCCATTACAGTATCTGT”, for which the binding signal was 0.64 kT.
In the case of “GATAGTCTCATTTTCACCCCGTGAAATGACGCAATTGTTCCATTACAGTATCTGT”, the binding signal is -0.276 kT.
As to “GATAGTCTCATTTTCACCCCGTGAAATGAGTCAATTGTTCCATTACAGTATCTGT”, the binding signal was found to be 0.156 kT.
The same measure, in the same setting: the same measure for “GATAGTCTCATTTTCACCCCGTGAAATGAGTCGTTTGTTCCATTACAGTATCTGT”: 0.968 kT; for “GATAGTCTCATTTTCACCCCGTGAAATGAGCCAGTTGTTCCATTACAGTATCTGT”: 1.33 kT.
Still for that read-out and setting: as for “GATAGTCTCATTTTCACCCCGTGAAATAGAGTCATTGTTCCATTACAGTATCTGT”, the figure is 0.163 kT; as for “GATAGTCTCATTTTCACCCCGTGAAATGACTTAATTGTTCCATTACAGTATCTGT”, 0.212 kT.
On to “GATAGTCTCATTTTCACCCCGTGAAATGAGCCATTTGTTCCATTACAGTATCTGT”, for which the binding signal amounted to 1.26 kT.
As for “GATAGTCTCATTTTCACCCCGTGAAAAGGAGTCATTGTTCCATTACAGTATCTGT”, the binding signal turned out to be 0.436 kT.
“GATAGTCTCATTTTCACCCCGTGAAATGCGTCATTTGTTCCATTACAGTATCTGT”: the binding signal is -0.434 kT.
Turning to “GATAGTCTCATTTTCACCCCGTGAAATGAGTCCGTTGTTCCATTACAGTATCTGT”, the binding signal worked out at 1.26 kT.
Consider “GATAGTCTCATTTTCACCCCGTGAAATGACTAAATTGTTCCATTACAGTATCTGT”, for which the binding signal worked out at 0.513 kT.
Same read-out and setting: as for “GATAGTCTCATTTTCACCCCGTGAAATGACTCTATTGTTCCATTACAGTATCTGT”, the figure is 0.602 kT; as for “GATAGTCTCATTTTCACCCCGTGAAATGACTTAGTTGTTCCATTACAGTATCTGT”, 0.47 kT; as for “GATAGTCTCATTTTCACCCCGTGAAAATTAGTCATTGTTCCATTACAGTATCTGT”, -0.658 kT.
On the same count and under the same terms, the same measure for “GATAGTCTCATTTTCACCCCGTGAAATGACTCGTTTGTTCCATTACAGTATCTGT”: 0.491 kT.
